In the supplement of paper PMC10849652:
Of roughly 7,900 targets only a part is listed; those with a hit were picked by preference. About 0.6% of all pairs of compound and target were hits.

Tests used:
Experiment in all cases: log2 fold change, soluble protein after heating vs DMSO (PISA); higher = thermal stabilisation; K562 cells, 10 uM, 30 min; active = over 0.2 and 3.5 SD of the protein, either way, in both replicates (recomputed)
[1] = compound: CN1CCN(CCOc2cc(OC3CCOCC3)c3c(Nc4c(Cl)ccc5c4OCO5)ncnc3c2)CC1 [saracatinib]
Summary of the method: (§1)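 K562 cells at 2×10^6 cells/mL were treated for 30 min with 10 μM compound, and aliquots were heated for 3 min over 48°C-58°C before pooling. Extraction used PBS with 0.5% NP-40 at 4°C, and soluble protein was the supernatant after 21,000xg for 90 min, measured by TMTpro 16plex LC-MS/MS with channel sums equalised. Thermal stability values, relative to control samples and from duplicates, are log2 fold changes.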

[2] = compound: CN1CCN(c2nc(C3=C(c4c[nH]c5ccccc45)C(=O)NC3=O)c3ccccc3n2)CC1 [sotrastaurin]
Summary of the method: as §1

[3] = compound: CN1CC[C@H](c2c(O)cc(O)c3c(=O)cc(-c4ccccc4Cl)oc23)[C@H](O)C1 [alvocidib]
Summary of the method: as §1

[4] = compound: CN1CCc2c(c3ccccc3n2Cc2ccc(C(=O)NO)cc2)C1 [Tubastatin A]
Summary of the method: as §1

[5] = compound: CNC(=O)C1=CC=CC=C1NC2=NC(=NC=C2Cl)NC3=C(C=C(C=C3)N4CCOCC4)OC
Summary of the method: as §1

[6] = compound: CNC(=O)c1ccc(Nc2ncc(C(F)(F)F)c(NCc3nccnc3N(C)S(C)(=O)=O)n2)cc1 [defactinib]
Summary of the method: as §1

[7] = compound: CNCc1ccc(-c2[nH]c3cc(F)cc4c3c2CCNC4=O)cc1 [rucaparib]
Summary of the method: as §1

[8] = compound: CNc1nc(-c2ccc3c(N)n[nH]c3c2)cc(N2C[C@@H](C(=O)NC3CCCCC3)CC[C@H]2C)n1
Summary of the method: as §1

[9] = compound: COC(=O)N[C@@H](C)CNc1nccc(-c2cn(C(C)C)nc2-c2cc(Cl)cc(NS(C)(=O)=O)c2F)n1 [encorafenib]
Summary of the method: as §1

[10] = compound: COC(=O)[C@H](CCSC)NC(=O)C1=C(C=C(C=C1)NC[C@H](CS)N)C2=CC=CC=C2
Summary of the method: as §1

[11] = compound: COC1=CC=C(C=C1)CN2C=CC3=C2C=C(C=C3)C(=O)NO
Summary of the method: as §1

[12] = compound: CON(C)C(=O)N1N=C(c2cc(F)ccc2F)S[C@@]1(CCCN)c1ccccc1 [filanesib]
Summary of the method: as §1

[13] = compound: CO[C@H]1C[C@@H]2CC[C@@H](C)[C@@](O)(O2)C(=O)C(=O)N2CCCC[C@H]2C(=O)O[C@H]([C@H](C)C[C@@H]2CC[C@H](n3cnnn3)[C@H](OC)C2)CC(=O)[C@H](C)/C=C(\C)[C@@H](O)[C@@H](OC)C(=O)[C@H](C)C[C@H](C)/C=C/C=C/C=C/1C [zotarolimus]
Summary of the method: as §1

[14] = compound: COc1cc(C(=O)O)ccc1NC(=O)[C@@H]1N[C@@H](CC(C)(C)C)[C@](C#N)(c2ccc(Cl)cc2F)[C@H]1c1cccc(Cl)c1F [idasanutlin]
Summary of the method: as §1

[15] = compound: COc1cc(Nc2ncc3c(n2)-c2ccc(Cl)cc2C(c2c(F)cccc2OC)=NC3)ccc1C(=O)O [alisertib]
Summary of the method: as §1

[16] = compound: COc1cc2nc(-c3cc(F)ccc3O)nc(N[C@@H]3CNC[C@H]3C(C)(C)O)c2cc1OC
Summary of the method: as §1

[17] = compound: COc1cc2ncnc(Nc3ccc(F)c(Cl)c3)c2cc1OCCCN1CCOCC1 [gefitinib]
Summary of the method: as §1

[18] = compound: COc1cccc2cc(-c3nc([C@H]4CC[C@H](C(=O)O)CC4)n4ncnc(N)c34)[nH]c12
Summary of the method: as §1

[19] = compound: CS(=O)(=O)CCNCc1ccc(-c2ccc3ncnc(Nc4ccc(OCc5cccc(F)c5)c(Cl)c4)c3c2)o1 [lapatinib]
Summary of the method: as §1

[20] = compound: CS(=O)(=O)N1CCN(Cc2cc3nc(-c4cccc5[nH]ncc45)nc(N4CCOCC4)c3s2)CC1 [pictilisib]
Summary of the method: as §1

Measured: log2 fold change

SDHAF2 (UniProt Q9NX18)
Sequence of UniProt Q9NX18 (Q9NX18 whole entry, looked up): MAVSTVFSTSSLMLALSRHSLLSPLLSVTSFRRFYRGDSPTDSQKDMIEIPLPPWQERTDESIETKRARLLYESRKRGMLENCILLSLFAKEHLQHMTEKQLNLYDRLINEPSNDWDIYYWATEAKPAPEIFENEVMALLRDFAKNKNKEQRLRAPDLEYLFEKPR
inactive: [1] 0.08 | [2] -0.035 | [3] -0.026 | [4] 0.037 | [5] 0.016 | [6] -0.002 | [7] 0.115 | [8] -0.078 | [9] -0.003 | [10] 0.01 | [11] 0.063 | [12] -0.03 | [13] 0.068 | [14] -0.085 | [15] 0.02 | [16] -0.163 | [17] 0.09 | [18] 0.102 | [19] -0.013 | [20] 0.091

RPS14 (UniProt P62263)
inactive: [1] 0.027 | [2] -0.003 | [3] 0.166 | [4] 0.123 | [5] 0.056 | [6] 0.113 | [7] 0.107 | [8] 0.069 | [9] 0.013 | [10] -0.084 | [11] 0.034 | [12] 0.046 | [13] 0.028 | [14] 0.062 | [15] -0.209 | [16] -0.047 | [17] -0.048 | [18] -0.154 | [19] 0.132 | [20] -0.321

RPP14 (UniProt O95059)
Sequence of UniProt O95059 (O95059 whole entry, looked up): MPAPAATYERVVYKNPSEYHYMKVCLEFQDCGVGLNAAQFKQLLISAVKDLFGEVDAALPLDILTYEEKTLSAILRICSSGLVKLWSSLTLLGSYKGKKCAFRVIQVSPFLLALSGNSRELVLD
inactive: [1] 0.064 | [2] -0.01 | [3] 0.007 | [4] 0.059 | [5] -0.039 | [6] 0.012 | [7] 0.004 | [8] -0.029 | [9] 0.046 | [10] -0.034 | [11] -0.006 | [12] 0.046 | [13] 0.004 | [14] -0.038 | [15] -0.051 | [16] -0.053 | [17] -0.022 | [18] 0.047 | [19] 0.042 | [20] -0.19

RRP12 (UniProt Q5JTH9)
Sequence of UniProt Q5JTH9 (Q5JTH9 whole entry, looked up): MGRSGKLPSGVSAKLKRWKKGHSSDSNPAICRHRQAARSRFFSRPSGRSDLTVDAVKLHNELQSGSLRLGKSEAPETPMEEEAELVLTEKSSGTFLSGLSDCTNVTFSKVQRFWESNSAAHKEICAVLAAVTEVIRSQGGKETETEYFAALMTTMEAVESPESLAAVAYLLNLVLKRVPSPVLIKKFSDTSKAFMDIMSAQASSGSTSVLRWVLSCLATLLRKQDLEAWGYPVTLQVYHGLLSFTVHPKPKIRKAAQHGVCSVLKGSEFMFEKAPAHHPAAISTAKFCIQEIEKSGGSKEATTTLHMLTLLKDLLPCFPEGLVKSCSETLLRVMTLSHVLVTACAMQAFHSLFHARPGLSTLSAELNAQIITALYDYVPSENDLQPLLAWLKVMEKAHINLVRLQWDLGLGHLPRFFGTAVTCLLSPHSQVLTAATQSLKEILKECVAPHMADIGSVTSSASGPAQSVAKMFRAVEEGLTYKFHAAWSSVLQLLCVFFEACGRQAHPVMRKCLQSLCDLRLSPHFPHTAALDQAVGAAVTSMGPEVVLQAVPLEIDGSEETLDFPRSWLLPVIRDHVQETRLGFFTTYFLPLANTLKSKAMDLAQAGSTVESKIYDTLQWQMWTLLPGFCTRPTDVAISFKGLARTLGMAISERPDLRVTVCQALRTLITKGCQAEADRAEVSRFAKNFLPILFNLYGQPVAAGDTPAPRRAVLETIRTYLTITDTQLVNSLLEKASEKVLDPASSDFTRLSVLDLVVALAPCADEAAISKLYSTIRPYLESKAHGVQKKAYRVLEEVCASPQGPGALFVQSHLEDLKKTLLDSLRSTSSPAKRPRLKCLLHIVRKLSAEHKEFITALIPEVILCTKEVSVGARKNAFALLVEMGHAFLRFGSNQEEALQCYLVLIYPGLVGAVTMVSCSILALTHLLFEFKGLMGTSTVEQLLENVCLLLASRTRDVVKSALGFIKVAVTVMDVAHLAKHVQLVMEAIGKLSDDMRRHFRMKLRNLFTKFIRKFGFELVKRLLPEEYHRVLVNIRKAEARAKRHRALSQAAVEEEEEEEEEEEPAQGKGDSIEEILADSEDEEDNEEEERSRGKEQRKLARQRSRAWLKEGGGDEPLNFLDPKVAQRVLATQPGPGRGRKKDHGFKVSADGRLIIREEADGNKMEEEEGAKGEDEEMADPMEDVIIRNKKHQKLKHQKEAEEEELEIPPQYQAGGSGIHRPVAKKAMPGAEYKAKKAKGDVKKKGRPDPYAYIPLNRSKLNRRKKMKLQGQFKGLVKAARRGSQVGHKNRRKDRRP
inactive: [1] -0.024 | [2] -0.118 | [3] 0.233 | [4] 0.125 | [5] -0.057 | [6] -0.006 | [7] 0.183 | [8] -0.005 | [9] 0.138 | [10] 0.076 | [11] -0.03 | [12] 0.288 | [13] -0.046 | [14] 0.032 | [15] 0.204 | [16] 0.222 | [17] -0.104 | [18] -0.222 | [19] -0.128 | [20] 0.032

RAD50 isoform 2 (UniProt Q92878)
Sequence of UniProt Q92878 (Q92878 whole entry, looked up): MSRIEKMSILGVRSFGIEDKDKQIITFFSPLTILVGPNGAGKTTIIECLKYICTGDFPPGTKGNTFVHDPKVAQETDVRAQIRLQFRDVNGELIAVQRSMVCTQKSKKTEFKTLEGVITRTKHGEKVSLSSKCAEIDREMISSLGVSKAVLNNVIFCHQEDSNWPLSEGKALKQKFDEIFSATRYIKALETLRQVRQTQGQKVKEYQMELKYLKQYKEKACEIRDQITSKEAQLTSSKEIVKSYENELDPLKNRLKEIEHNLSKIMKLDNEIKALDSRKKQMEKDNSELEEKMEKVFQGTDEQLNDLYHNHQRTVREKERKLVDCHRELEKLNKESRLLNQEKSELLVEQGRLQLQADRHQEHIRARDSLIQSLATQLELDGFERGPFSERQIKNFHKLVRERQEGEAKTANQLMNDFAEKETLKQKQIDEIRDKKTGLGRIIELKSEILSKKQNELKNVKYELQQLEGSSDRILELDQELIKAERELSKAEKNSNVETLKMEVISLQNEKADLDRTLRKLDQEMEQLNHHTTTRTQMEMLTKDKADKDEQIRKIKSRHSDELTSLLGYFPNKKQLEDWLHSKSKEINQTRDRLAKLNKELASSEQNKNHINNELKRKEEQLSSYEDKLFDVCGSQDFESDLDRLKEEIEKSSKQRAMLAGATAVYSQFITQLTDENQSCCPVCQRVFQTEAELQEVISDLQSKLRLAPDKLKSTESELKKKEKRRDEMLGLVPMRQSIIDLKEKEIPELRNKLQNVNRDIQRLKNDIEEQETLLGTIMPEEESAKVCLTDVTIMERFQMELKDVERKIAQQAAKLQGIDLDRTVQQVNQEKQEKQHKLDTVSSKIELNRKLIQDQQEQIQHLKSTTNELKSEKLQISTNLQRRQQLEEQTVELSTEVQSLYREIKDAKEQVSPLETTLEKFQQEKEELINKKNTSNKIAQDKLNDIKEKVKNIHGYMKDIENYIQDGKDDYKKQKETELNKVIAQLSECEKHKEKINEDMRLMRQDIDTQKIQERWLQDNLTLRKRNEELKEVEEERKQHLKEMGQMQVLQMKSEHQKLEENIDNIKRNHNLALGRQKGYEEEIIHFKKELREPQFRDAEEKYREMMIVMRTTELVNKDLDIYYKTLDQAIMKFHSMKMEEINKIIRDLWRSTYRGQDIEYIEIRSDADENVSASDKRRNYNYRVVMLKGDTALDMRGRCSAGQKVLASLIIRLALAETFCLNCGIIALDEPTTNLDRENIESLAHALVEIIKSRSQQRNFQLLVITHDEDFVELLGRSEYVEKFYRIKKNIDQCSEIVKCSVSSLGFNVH
inactive: [1] 0.012 | [2] -0.024 | [3] -0.084 | [4] -0.025 | [5] 0 | [6] -0.103 | [7] 0.006 | [8] 0.006 | [9] 0.008 | [10] -0.019 | [11] -0.002 | [12] 0.008 | [13] 0.036 | [14] -0.016 | [15] 0 | [16] 0.002 | [17] 0.031 | [18] 0.007 | [19] -0.002 | [20] 0.02

SETMAR (UniProt Q53H47)
Sequence of UniProt Q53H47 (Q53H47 whole entry, looked up): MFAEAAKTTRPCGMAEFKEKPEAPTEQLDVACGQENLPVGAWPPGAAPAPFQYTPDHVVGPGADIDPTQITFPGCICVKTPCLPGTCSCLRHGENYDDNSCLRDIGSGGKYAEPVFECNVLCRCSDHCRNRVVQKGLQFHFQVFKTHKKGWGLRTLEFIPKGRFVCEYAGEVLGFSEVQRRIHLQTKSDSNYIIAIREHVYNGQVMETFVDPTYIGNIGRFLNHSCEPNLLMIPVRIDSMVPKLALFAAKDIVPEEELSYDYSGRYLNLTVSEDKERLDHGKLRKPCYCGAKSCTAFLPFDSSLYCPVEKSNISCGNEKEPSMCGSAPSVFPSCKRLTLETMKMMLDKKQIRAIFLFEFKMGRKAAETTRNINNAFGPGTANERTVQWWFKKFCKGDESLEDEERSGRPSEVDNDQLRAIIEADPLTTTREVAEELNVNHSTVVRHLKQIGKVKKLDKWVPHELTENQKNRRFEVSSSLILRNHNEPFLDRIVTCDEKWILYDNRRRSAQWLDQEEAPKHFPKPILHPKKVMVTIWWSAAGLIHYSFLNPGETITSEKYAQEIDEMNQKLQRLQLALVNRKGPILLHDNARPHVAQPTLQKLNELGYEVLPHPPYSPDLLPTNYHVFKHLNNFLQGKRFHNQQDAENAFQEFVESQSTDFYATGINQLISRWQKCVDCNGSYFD
inactive: [1] -0.007 | [2] -0.132 | [3] -0.029 | [4] -0.402 | [5] 0.006 | [6] -0.026 | [7] -0.004 | [8] 0.005 | [9] 0.198 | [10] -0.084 | [11] -0.135 | [12] -0.065 | [13] 0.048 | [14] -0.037 | [15] 0.014 | [16] -0.002 | [17] -0.044 | [18] 0.004 | [19] 0.018 | [20] -0.009

RNASET2 (UniProt O00584)
Sequence of UniProt O00584 (O00584 whole entry, looked up): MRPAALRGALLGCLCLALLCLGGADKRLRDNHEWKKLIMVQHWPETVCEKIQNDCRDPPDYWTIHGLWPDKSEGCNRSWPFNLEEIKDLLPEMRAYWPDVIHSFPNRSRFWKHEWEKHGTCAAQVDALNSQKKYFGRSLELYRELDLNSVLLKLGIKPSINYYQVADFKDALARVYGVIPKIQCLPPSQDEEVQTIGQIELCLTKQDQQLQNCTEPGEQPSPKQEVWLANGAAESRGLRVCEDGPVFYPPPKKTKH
inactive: [1] 0.009 | [2] 0.01 | [3] 0.077 | [4] 0.003 | [5] -0.031 | [6] -0.004 | [7] -0.163 | [8] -0.067 | [9] 0.015 | [10] -0.002 | [11] 0.012 | [12] -0.155 | [13] -0.013 | [14] -0.021 | [15] -0.046 | [16] -0.097 | [17] -0.081 | [18] 0.035 | [19] -0.028 | [20] 0.024

RPS25 (UniProt P62851)
inactive: [1] -0.052 | [2] 0.007 | [3] 0.178 | [4] 0.094 | [5] 0.095 | [6] 0.184 | [7] 0.124 | [8] 0.076 | [9] 0.01 | [10] 0.024 | [11] 0.006 | [12] 0.145 | [13] -0.015 | [14] 0.061 | [15] -0.143 | [16] -0.038 | [17] -0.022 | [18] -0.198 | [19] 0.038 | [20] -0.08

RPRD1B (UniProt Q9NQG5)
inactive: [1] -0.014 | [2] -0.126 | [3] -0.082 | [4] -0.039 | [5] 0.055 | [6] -0.09 | [7] -0.116 | [8] -0.011 | [9] 0.04 | [10] -0.004 | [11] 0.014 | [12] 0.022 | [13] -0.018 | [14] -0.031 | [15] -0.011 | [16] 0.106 | [17] 0.037 | [18] 0.061 | [19] -0.004 | [20] 0.019

SCPEP1 (UniProt Q9HB40)
Sequence of UniProt Q9HB40 (Q9HB40 whole entry, looked up): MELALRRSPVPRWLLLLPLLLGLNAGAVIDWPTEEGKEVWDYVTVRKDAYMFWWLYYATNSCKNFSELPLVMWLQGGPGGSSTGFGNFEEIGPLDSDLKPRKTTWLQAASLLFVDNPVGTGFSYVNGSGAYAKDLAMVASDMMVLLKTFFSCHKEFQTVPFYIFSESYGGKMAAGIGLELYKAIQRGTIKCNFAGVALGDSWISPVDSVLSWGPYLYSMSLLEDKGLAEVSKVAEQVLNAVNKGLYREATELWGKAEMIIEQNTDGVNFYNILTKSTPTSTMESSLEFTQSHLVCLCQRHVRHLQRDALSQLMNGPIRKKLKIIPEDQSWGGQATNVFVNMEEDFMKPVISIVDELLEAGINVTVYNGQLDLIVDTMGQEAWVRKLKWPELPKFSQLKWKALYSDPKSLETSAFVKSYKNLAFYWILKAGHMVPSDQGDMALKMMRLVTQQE
inactive: [1] -0.029 | [2] 0.031 | [3] -0.009 | [4] -0.012 | [5] 0.021 | [6] 0.005 | [7] 0.064 | [8] -0.022 | [9] -0.025 | [10] -0.004 | [11] 0.078 | [12] -0.082 | [13] 0.009 | [14] 0.002 | [15] 0.007 | [16] -0.058 | [17] -0.014 | [18] 0.057 | [19] -0.021 | [20] 0.096

RCN3 (UniProt Q96D15)
inactive: [1] 0.033 | [2] 0.107 | [3] -0.133 | [4] 0.153 | [5] -0.076 | [6] 0.096 | [7] 0.038 | [8] -0.309 | [9] 0.054 | [10] 0.087 | [11] -0.065 | [12] 0.054 | [13] -0.068 | [14] -0.122 | [15] 0 | [16] 0.043 | [17] 0 | [18] 0.132 | [19] -0.025 | [20] 0.087

RAVER1 (UniProt E9PAU2)
inactive: [1] -0.086 | [2] -0.376 | [3] -0.624 | [4] 0.413 | [5] -0.069 | [6] -0.322 | [7] -0.186 | [8] -0.087 | [9] 0.105 | [10] -0.065 | [11] 0.032 | [12] -0.244 | [13] 0.258 | [14] 0.024 | [15] 0.372 | [16] -0.898 | [17] 0.082 | [18] -0.099 | [19] 0.049 | [20] -0.002

RAP1GDS1 isoform 5 (UniProt P52306)
Sequence of UniProt P52306 (P52306 whole entry, looked up): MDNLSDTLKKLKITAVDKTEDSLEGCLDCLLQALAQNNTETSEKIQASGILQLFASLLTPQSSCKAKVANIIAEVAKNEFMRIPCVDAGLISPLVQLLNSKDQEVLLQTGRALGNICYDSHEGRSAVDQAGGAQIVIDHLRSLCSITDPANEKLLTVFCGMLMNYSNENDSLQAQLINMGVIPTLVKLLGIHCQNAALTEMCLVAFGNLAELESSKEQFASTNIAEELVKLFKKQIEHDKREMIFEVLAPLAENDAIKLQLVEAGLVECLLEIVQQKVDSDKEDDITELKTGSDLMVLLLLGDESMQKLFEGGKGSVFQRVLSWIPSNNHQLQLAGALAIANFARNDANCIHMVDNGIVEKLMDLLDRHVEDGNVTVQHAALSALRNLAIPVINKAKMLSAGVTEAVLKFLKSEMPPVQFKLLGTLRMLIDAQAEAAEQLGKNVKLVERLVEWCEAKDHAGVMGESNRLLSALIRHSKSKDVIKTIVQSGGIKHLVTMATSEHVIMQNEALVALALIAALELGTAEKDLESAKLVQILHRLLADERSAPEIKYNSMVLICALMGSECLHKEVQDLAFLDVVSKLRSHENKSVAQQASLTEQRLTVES
inactive: [1] 0.004 | [2] -0.077 | [3] -0.069 | [4] -0.01 | [5] 0.006 | [6] -0.017 | [7] -0.006 | [8] -0.024 | [9] 0.176 | [10] 0.139 | [11] -0.026 | [12] -0.019 | [13] 0.022 | [14] -0.023 | [15] -0.041 | [16] -0.025 | [17] 0.066 | [18] -0.072 | [19] 0.091 | [20] 0.015

SAAL1 (UniProt Q96ER3)
inactive: [1] 0.001 | [2] -0.044 | [4] -0.089 | [5] 0.042 | [6] 0.203 | [7] 0.031 | [8] -0.069 | [9] 0.017 | [10] -0.031 | [11] -0.179 | [12] -0.032 | [13] 0.016 | [14] -0.11 | [15] -0.067 | [16] 0.214 | [17] -0.055 | [18] 0.018 | [19] -0.002 | [20] -0.018
active: [3] 0.355

SELENOH (UniProt Q8IZQ5)
Sequence of UniProt Q8IZQ5 (Q8IZQ5 whole entry, looked up): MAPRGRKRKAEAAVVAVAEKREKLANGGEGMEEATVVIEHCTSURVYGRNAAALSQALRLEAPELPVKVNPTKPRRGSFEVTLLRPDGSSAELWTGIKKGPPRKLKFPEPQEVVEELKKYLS
inactive: [1] 0.124 | [2] -0.171 | [3] 0.066 | [4] 0.032 | [5] -0.063 | [6] -0.026 | [7] -0.011 | [8] 0.022 | [9] 0.011 | [10] -0.038 | [11] 0.204 | [12] -0.077 | [13] 0.035 | [14] 0.02 | [15] -0.27 | [16] -0.114 | [17] -0.028 | [18] -0.038 | [19] 0.08 | [20] -0.074

SIDT2 isoform 2 (UniProt Q8NBJ9)
inactive: [1] 0.08 | [2] 0.024 | [3] 0.047 | [4] -0.083 | [5] 0.104 | [6] -0.064 | [7] -0.002 | [8] -0.088 | [9] -0.053 | [10] -0.176 | [11] -0.062 | [12] -0.08 | [13] 0.127 | [14] 0.01 | [15] 0.082 | [16] -0.065 | [17] -0.207 | [18] 0.009 | [19] 0.004 | [20] 0.044
